Experimental data taken from the supplement of paper PMC10515830.
Counter-ions that a name gives are not always drawn.

Experiments:
Settings in all cases: 10 µM; exposure time 6 h
[1] = test system: Danio rerio larvae (5 dpf); experiment: difference in excitability vs DMSO (percentage points); higher = more excitable than DMSO
Summary of the method: (§1)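 Library compounds were tested at 10 µM final in 100 µL egg water on wild-type 5 dpf zebrafish larvae in 96-well plates for 6 h, with 48 larvae per compound. After 3 h, plates at 28.5 ℃ were imaged every 6 s during a 3-h run of moving lines and 100 ms, 400Hz tones. Behaviours were quantified by Z-LaP Tracker and reported as the compound mean less the vehicle control mean, in percentage points.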

[2] = test system: Danio rerio larvae (5 dpf); experiment: difference in startle response vs DMSO (percentage points); higher = stronger startle than DMSO
Summary of the method: as §1

[3] = test system: Danio rerio larvae (5 dpf); experiment: difference in activity during first hour vs DMSO (percentage points); higher = more activity than DMSO
Summary of the method: as §1

[4] = test system: Danio rerio larvae (5 dpf); experiment: difference in habituation to acoustic stimuli vs DMSO (percentage points); higher = more habituation than DMSO
Summary of the method: as §1

[5] = test system: Danio rerio larvae (5 dpf); experiment: difference in combined optomotor response to red, green and blue moving lines vs DMSO (percentage points); higher = stronger optomotor response than DMSO
Summary of the method: as §1

Structure (SMILES) | difference in excitability [1] | difference in startle response [2] | difference in activity during first hour [3] | difference in habituation to acoustic stimuli [4] | difference [5]
C[C@]12CC[C@H](O)CC1=CC[C@@H]1[C@@H]2CC[C@]2(C)C(=O)CC[C@@H]12 [Dehydroepiandrosterone] | 19 | -2.18 | -15.8 | 1.51 | 6.05
CC(C)C[C@H]1C(=O)N2CCC[C@H]2[C@]2(O)O[C@](NC(=O)[C@@H]3C=C4c5cccc6[nH]c(Br)c(c56)C[C@H]4N(C)C3)(C(C)C)C(=O)N12 [Bromocriptine (mesylate)] | 22.1 | -1.2 | 30.9 | -9.36 | -3.6
Cc1cccc([C@H](C)c2c[nH]cn2)c1C [Dexmedetomidine (hydrochloride)] | 3.34 | 6.43 | -24.1 | -7.14 | -16.9
C=CCN1CC[C@]23c4c5ccc(O)c4O[C@H]2C(=O)CC[C@@]3(O)[C@H]1C5 [Naloxone (hydrochloride)] | 12.1 | -4.15 | 1.81 | 1.98 | 9.16
O=C(O[C@H]1C[N+]2(CCCOc3ccccc3)CCC1CC2)C(O)(c1cccs1)c1cccs1 [Aclidinium (bromide)] | -0.582 | -8.56 | -5.04 | -1.38 | -3.58
O=P1(N(CCCl)CCCl)NCCCO1 (stereo not given) [Cyclophosphamide (hydrate)] | -1.55 | -0.479 | 2.35 | -0.439 | 2.91
O=C(O)CCCc1ccc(N(CCCl)CCCl)cc1 [Chlorambucil] | 12.6 | 1.74 | 5.75 | -1.6 | -10.5
N[C@@H]1C[C@H]1c1ccccc1 [Tranylcypromine (hydrochloride)] | -4.31 | -7.1 | -15.2 | -1.86 | 1.86
N[C@@H](Cc1ccc(N(CCCl)CCCl)cc1)C(=O)O [Melphalan] | 10.9 | 1.5 | -4.46 | -1.58 | 7.41
NCC(CC(=O)O)c1ccc(Cl)cc1 (racemic) [(±)-Baclofen] | -0.88 | 5.35 | 13.9 | -0.192 | 6.84
N.N.[Cl][Pt][Cl] [Cisplatin] | -2.35 | -10 | -16.8 | -5.63 | -0.233
CC(C)C[C@H]1C(=O)N2CCC[C@H]2[C@]2(O)O[C@](NC(=O)[C@@H]3C[C@@H]4c5cccc6[nH]cc(c56)C[C@H]4N(C)C3)(C(C)C)C(=O)N12.CC(C)[C@@]1(NC(=O)[C@@H]2C[C@@H]3c4cccc5[nH]cc(c45)C[C@H]3N(C)C2)O[C@@]2(O)[C@@H]3CCCN3C(=O)[C@H](Cc3ccccc3)N2C1=O.CC(C)[C@H]1C(=O)N2CCC[C@H]2[C@]2(O)O[C@](NC(=O)[C@@H]3C[C@@H]4c5cccc6[nH]cc(c56)C[C@H]4N(C)C3)(C(C)C)C(=O)N12.CCC(C)[C@H]1C(=O)N2CCC[C@H]2[C@]2(O)O[C@](NC(=O)[C@@H]3C[C@@H]4c5cccc6[nH]cc(c56)C[C@H]4N(C)C3)(C(C)C)C(=O)N12 [Ergoloid (mesylates)] | 8.62 | 4.7 | -1.3 | 2.76 | -3.42
CN1C[C@H](C(=O)N[C@]2(C)O[C@@]3(O)[C@@H]4CCCN4C(=O)[C@H](Cc4ccccc4)N3C2=O)C[C@@H]2c3cccc4[nH]cc(c34)C[C@H]21 [Dihydroergotamine (mesylate)] | 16.4 | 11.9 | -6.95 | -1.86 | 2.36
CCOC(=O)CC(SP(=S)(OC)OC)C(=O)OCC (stereo not given) [Malathion] | 21.4 | 5.73 | -5.37 | 1.62 | 14.9
CC(NC(C)(C)C)C(=O)c1cccc(Cl)c1 (stereo not given) [Bupropion (hydrochloride)] | -1.99 | -4.01 | -3.52 | 2.84 | -2.98
C=CCN1C[C@H](C(=O)N(CCCN(C)C)C(=O)NCC)C[C@@H]2c3cccc4[nH]cc(c34)C[C@H]21 [Cabergoline] | 13.2 | -8.8 | -4.41 | 5.57 | -3.78
C[C@H](N)[C@H](O)c1ccc(O)c(O)c1 [Levonordefrin] | 2.43 | -2.28 | 3.36 | -5.57 | -0.226
COc1cc2c(c(OC)c1OC)-c1ccc(OC)c(=O)cc1[C@@H](NC(C)=O)CC2 [Colchicine] | -4.48 | -0.112 | 1.93 | 2.9 | 4.29
CN(C)C(=O)Oc1ccc[n+](C)c1 [Pyridostigmine (bromide)] | -1.66 | -2.73 | -1.82 | 4.7 | 2.09
CCOC(=O)c1cncn1[C@H](C)c1ccccc1 [Etomidate] | -7.08 | 15.9 | -22.2 | -6.98 | -19.2
NCC1(CC(=O)O)CCCCC1 [Gabapentin] | -1.43 | 8.77 | 13.9 | 2.43 | 6.89
CN1[C@@H]2C[C@@H](OC(=O)[C@H](CO)c3ccccc3)C[C@H]1[C@@H]1O[C@@H]12 [Scopolamine (hydrobromide)] | 4.44 | 2.53 | -2.69 | -4.87 | 2.89
CCN(C(C)=O)c1cccc(-c2ccnc3c(C#N)cnn23)c1 [Zaleplon] | -3.98 | -8.07 | 5.81 | -1.42 | -10.8
CC(O)(CS(=O)(=O)c1ccc(F)cc1)C(=O)Nc1ccc(C#N)c(C(F)(F)F)c1 (stereo not given) [Bicalutamide] | -0.599 | 4.36 | 0.23 | 6.4 | 9.87
Nc1ncnc2c1ncn2CCOCP(=O)(O)O [Adefovir] | -0.414 | 3.47 | 19.5 | -0.786 | 6.79
Nc1ccncc1 [4-Aminopyridine] | 5.12 | 6.44 | 9.5 | -2.32 | 10.7
